Read-outs that look alike come from different tables or passages of the source.
Columns and labels:
SgK110 = conditions: concentration: 1 μM, replicates: in singlicate; n = 1
TAK1 = tested on: T1, TAK1; conditions: concentration: 1 μM, replicates: in singlicate; n = 1
T1 construct: gene MAP3K7

TAOK1 = conditions: concentration: 1 μM, replicates: in singlicate; n = 1
TAOK2 = conditions: concentration: 1 μM, replicates: in singlicate; n = 1
TAOK3 = conditions: concentration: 1 μM, replicates: in singlicate; n = 1
TBK1 = conditions: concentration: 1 μM, replicates: in singlicate; n = 1
TEC = conditions: concentration: 1 μM, replicates: in singlicate; n = 1
TESK1 = conditions: concentration: 1 μM, replicates: in singlicate; n = 1
TGFBR1 = conditions: n = 1
TGFBR2 = conditions: concentration: 1 μM, replicates: in singlicate; n = 1
[1] = concentration: 1 μM, replicates: in singlicate
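Also: KINOMEscan kinase panel screen.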

SMILES | %Inh (SgK110) [%] | %Inh (TAK1) [%] | %Inh (TAOK1) [%] | %Inh (TAOK2) [%] | %Inh (TAOK3) [%] | %Inh (TBK1) [%] | %Inh (TEC) [%] | %Inh (TESK1) [%] | %Inh (TGFBR1; [1]) [%] | %Inh (TGFBR2) [%] | %Inh (TGFBR1; 1 µM) [%]
O=C(Nc1n[nH]c2nc(-c3ccco3)c(Br)cc12)c1ccc(CN2CCCC2)cc1.O=C(O)[C@H](O)[C@@H](O)C(=O)O [SB-742352] | 50 | 0 | 0 | 0 | 0 | 13 | 0 | 8 | 0 | 0 | 
c1ccc(-c2ccc3c(-c4ccnc(Nc5ccc6c(c5)OCCO6)n4)cnn3n2)cc1 [GW818941] | 0 | 0 | 0 | 0 | 5 | 22 | 0 | 12 | 11 | 22 | 
CCc1nc(-c2cccc(C)c2)c(-c2ccnc(NC(=O)c3ccccc3)c2)s1 | 18 | 35 | 0 | 0 | 0 | 10 | 18 | 0 | 32 | 0 | 
COc1cc2ncnc(Nc3ccc(OCc4ccccc4Br)c(Cl)c3)c2cc1OC.Cl [GI261590] | 0 | 0 | 0 | 0 | 0 | 10 | 21 | 33 | 27 | 0 | 
Fc1ccc(Nc2nccc(-c3c(-c4ccc(Cl)cc4)nn4ncccc34)n2)cc1F [GW829058] | 9 | 38 | 10 | 16 | 27 | 31 | 8 | 16 | 0 | 0 | 
COc1cc2c(Nc3cccc(NC(=O)c4ccccc4)c3)ncnc2cc1OCCCN1CCOCC1 [GSK223810] | 0 | 0 | 0 | 0 | 0 | 1 | 0 | 0 | 0 | 0 | 
Clc1ccc(-c2cc(-c3c[nH]nc3-c3ccccn3)ccn2)cc1 [GW681251] | 0 | 0 | 0 | 0 | 0 | 0 | 0 | 12 |  | 85 | 79
Nc1nc(-c2ccc3c(N)n[nH]c3c2)cc(N2CCCCC2)n1 [GSK2228768] | 0 | 0 | 0 | 0 | 0 | 23 | 2 | 0 | 0 | 0 | 
COc1ccc(NC(=O)Nc2ccc(C)c(-c3ccc(C(=O)Nc4ccncc4)cc3)c2)cc1 [GSK1398475] | 0 | 0 | 0 | 0 | 0 | 6 | 3 | 19 | 3 | 0 | 
CC(=O)Nc1n[nH]c2ncc(-c3ccccc3)cc12 [SB-548492] | 3 | 20 | 27 | 24 | 8 | 29 | 1 | 6 | 0 | 0 | 
COc1ccc(NC(=O)c2ccc(-c3cc(-c4nnc(C)o4)ccc3C)cc2)cc1 [GW595885] | 13 | 0 | 0 | 0 | 0 | 0 | 2 | 24 | 6 | 0 | 
FC(F)(F)c1cc(Nc2nccc(-c3c(-c4ccc(Cl)cc4)nn4ncccc34)n2)ccc1Cl [GW829351] | 23 | 0 | 0 | 2 | 0 | 2 | 0 | 0 | 21 | 0 | 
Nc1nc(-c2ccc3c(N)n[nH]c3c2)cc(N2CCC[C@@H](C(=O)Nc3ccccc3)C2)n1.O=C(O)C(F)(F)F.O=C(O)C(F)(F)F [GSK2288359] | 0 | 5 | 0 | 0 | 0 | 31 | 0 | 18 | 22 | 0 | 
CCCc1ccc(S(=O)(=O)NC2CCN(c3ccnc(Nc4ccc(OC)cc4)n3)C2)cc1 (centres unmarked) [GSK1379737] | 0 | 0 | 0 | 0 | 0 | 0 | 0 | 36 | 28 | 0 | 
COc1ccc(Nc2nccc(N3CCC(NC(=O)c4cccc(NC(C)=O)c4)C3)n2)cc1 (centres unmarked) [GSK1379732] | 10 | 0 | 0 | 0 | 0 | 0 | 0 | 26 | 4 | 0 | 
CC(C)(C)OC(=O)NC1CCCN(c2cc(-c3ccc4c(N)n[nH]c4c3)nc(N)n2)C1 (centres unmarked) [GSK2286096] | 0 | 0 | 0 | 0 | 0 | 74 | 5 | 0 | 0 | 0 | 
FC(F)(F)c1ccc(-c2nn3ncccc3c2-c2ccnc(Nc3cccc(C(F)(F)F)c3)n2)cc1 [GW828205] | 23 | 0 | 0 | 32 | 0 | 51 | 7 | 3 | 0 | 0 | 
